# This is a sample that favours compounds with a hit; in the whole collection about 5.2% have one here.
# PLK1 PBD block = PLK1 (human) polo-box domain binding inhibition. AID 720504. Plk1 PBD binding of FITC phosphopeptide, fluorescence polarization. P53350. Potency, µM, inactives show max response, negative = inhibition, actives largely listed as inhibitors. actives 2.8% (n = 360,000); note: series mostly up to about 57 µM; nearly all actives have a fitted effect of over 65% in size
# mIDH1 inhibitor = inhibitors of human mutant IDH1 R132H. O75874. IDH1-R132H enzyme, NADPH consumption, diaphorase/resazurin fluorescence. Potency, µM (series often up to 76.6 µM), for the others: at the top dose activity change, negative = inhibition, actives largely listed as inhibitors. actives 0.093% (n = 390,000); note: nearly all actives have a fitted effect of over 65% in size
#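 IDH1-R132H (0.5 ug/mL) preincubated 30 min with compound, then NADPH (0.016 mM) and alpha-KG (2 mM) added; 80 min at RT, pH 7.5. Remaining NADPH coupled via diaphorase/resazurin to fluorescence (540/590 nm); concentration-response curves normalized to no-enzyme control.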
# Sfp inh = Sfp phosphopantetheinyl transferase inhibition | Biochemical Sfp PPTase activity, qHTS | Potency, µM, without a hit: largest response in the series, negative = inhibition, most hits filed as inhibitors | Q9F4F7 | AID 1490 | actives 3.5% (n = 310,000);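 note: the enzyme is Sfp with the accession as filed and its product quenches rhodamine fluorescence; 0% = enzyme reaction without inhibitor and -100% = no enzyme wells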
#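 Step 1, compound plus 15 nM Sfp-PPTase, 15 min, room temperature. Step 2, add rhodamine-CoA (5 uM) and BHQ-2-YbbR (12.5 uM). Step 3, read 525/598 nm fluorescence at 0 and 30 min.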
# VDR inhibitor = blocks the human vitamin D receptor. actives 0.93% (n = 400,000). P11473. VDR-SRC2-3 peptide fluorescence polarization, 2 h. Potency, µM, inactives show max response, negative = inhibition, most hits filed as inhibitors
# Target sequence (P11473 whole entry, looked up): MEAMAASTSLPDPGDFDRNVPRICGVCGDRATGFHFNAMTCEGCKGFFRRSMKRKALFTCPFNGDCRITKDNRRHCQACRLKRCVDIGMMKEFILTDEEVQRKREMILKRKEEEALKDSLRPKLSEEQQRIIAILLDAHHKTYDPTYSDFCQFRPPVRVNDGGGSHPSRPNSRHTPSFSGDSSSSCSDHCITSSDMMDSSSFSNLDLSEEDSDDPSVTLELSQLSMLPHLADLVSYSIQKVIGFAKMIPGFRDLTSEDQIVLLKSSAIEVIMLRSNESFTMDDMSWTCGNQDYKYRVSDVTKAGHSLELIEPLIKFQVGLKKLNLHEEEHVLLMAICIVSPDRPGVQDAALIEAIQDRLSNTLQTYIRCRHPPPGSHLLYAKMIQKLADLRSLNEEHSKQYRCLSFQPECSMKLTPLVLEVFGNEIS
#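 Reagent solutions, kept cold and dark, are dispensed first; compounds are then pinned in at 23 nl, plates briefly spun, and incubated 2 h at ambient temperature. Inhibition of VDR–SRC2-3 peptide binding is read by fluorescence polarization.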
# TrxR1 inh = rat TrxR1 inhibition; Potency, µM (top dose mostly 114 µM), inactives show top-dose activity change, negative = inhibition, usual class: inhibitors; AID 588453; recombinant rTrxR1, NADPH fluorescence consumption, selenite substrate; actives 1% (n = 390,000); O89049; note: nearly all actives have a fitted effect of over 65% in size
#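 Rat TrxR1 (90 nM in the dispensed reagent) was pre-reduced with 400 uM NADPH for 5 min at room temperature, then incubated with compound for 15 min. After 400 uM selenite was added, NADPH fluorescence (Ex 340/Em 450 nm) was followed for 8 min.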
# TrxR1 substrate = rat thioredoxin reductase 1 substrate activity; O89049; purified TrxR1 substrate turnover, NADPH consumption readout; Potency, µM (highest dose often 114 µM), for the others: at the highest dose activity change, negative = substrate turnover; actives 0.01% (n = 390,000); AID 588456; note: nearly all actives have a fitted effect of over 50% in size
#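 Rat TrxR1, dispensed at 90 nM, was prereduced with 400 uM NADPH (final) for 5 min at ~22 deg C, then incubated with compound 15 min before 400 uM selenite. A first-read NADPH fluorescence drop versus no-compound background flagged substrates.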
# Numbers without * were called inactive; ? = inconclusive; / = no result given; ! = a repeat was not active; [ ] = remark or other dose. Calls come from the whole dose curve; as a rule, active = well fitted curve in the direction sought with a large enough effect; inconclusive = small, poorly fitted or top-dose-only effect, or another doubt; inactive = no such curve, though single readings can be large; an effect the other way counts as inactive or inconclusive. Unless noted, % is set by controls: 0 for no effect and ±100 for the full control effect; potency is the fitted concentration of half-maximal effect.
SMILES,PLK1 PBD block,mIDH1 inhibitor,Sfp inh,VDR inhibitor,TrxR1 inh,TrxR1 substrate
Cn1cccc1/C=C1\C(=O)NC(=O)N(Cc2ccccc2Cl)C1=O,?,-1%,-15%,0%,-8%,-6%
Cc1cc(/C=C2\C(=O)NC(=O)N(c3ccc(Cl)cc3)C2=O)c(C)n1-c1cccc(C(=O)O)c1,27µM*,6%,-9%,8%,-36%,-11%
CCOC(=O)[C@]12Cc3cc(C)ccc3[C@H]1N(Cc1ccccc1)C(=O)c1cc(F)c(F)cc12,11µM*,/,/,/,/,/
CCN1C[C@@]2(COC)[C@H]3[C@@H](OC)[C@H]4C1[C@@]3([C@H](OC)C[C@@H]2O)[C@H]1C[C@@]2(O)[C@@H](OC(=O)c3ccccc3)[C@@H]1[C@@]4(OC(C)=O)[C@H](O)[C@@H]2OC,/,/,6%,1%,/,/
CCC1OC2(C)C(O)C(/C=C/C=C/C=C/c3oc(=O)cc(OC)c3C)OC1(C)C2OC(C)=O (stereo not given),/,/,-17%,1%,/,/
CCCC(=O)O[C@@H]1[C@@H](C)[C@@]2(O)[C@@H](C=C(CO)C[C@@]3(O)C(=O)C(C)=C[C@@H]23)[C@@H]2C(C)(C)[C@]12OC(=O)CCC,/,/,-13%,11%,/,/
Cc1c(Cc2ccccc2)c(=O)oc2cc(OCc3ccc(C(=O)O)cc3)ccc12,21µM*,-7%,2%,1%,-41%,80%[57.1 µM]
Cc1cccc(N2C(=O)NC(=O)/C(=C\c3cnc(-c4ccccc4)nc3)C2=O)c1,6µM*,-6%,?,50µM*,10µM*,-2%
CCC(=NCc1ccc2c(c1)OCO2)c1c(O)n(C)c(=O)n(C)c1=O,-10%,13%,9%,12%,15%,7%
CCn1c(O)c(C(=O)CC2NCCc3ccccc32)c(=O)n(CC)c1=S (stereo not given),11%,0%,45µM*,-4%,-12%,0%
CN1CCCCC1Cn1cc(C(=O)c2cc([N+](=O)[O-])ccc2I)c2ccccc21 (stereo not given),/,/,-21%,-12%,/,/
CN1C(=O)C(=Cc2ccc(N3CCCCCC3)cc2)C(=O)N(C)C1=O,1.5µM*,1%,?,3%,-43%,-17%[57.1 µM]
CCOC(=O)[C@]12Cc3c(cc(OC)c(OC)c3OC)[C@H]1N(C)C(=O)c1cc(OC)ccc12,13µM*,/,/,/,/,/
CC(=O)[O][Hg][c]1ccccc1,/,/,0.18µM*,1.8µM*,/,/
Cn1c(O)c(/C=C2\N=c3ccccc3=C2CCNC(=S)NC2CC2)c(=O)n(C)c1=O,0.95µM*,0%,32µM*,71µM*,?,1%
Cc1ccc2c(c1)cc(C(=O)Nc1ccccc1C)n2C,/,/,/,1%,25%,30%
Nc1c(C(=O)NCc2ccco2)c2nc3ccccc3nc2n1CCN1CCOCC1,-8%,2%,?,-28%,?,118%[57.1 µM]
CCN(CC)c1ccccc1,-1%,1%,/,-15%,23%,5%
O=C(c1ccco1)N1CCN(C(=O)c2ccc(COc3ccc(Cl)cc3Cl)o2)CC1,-18%,-10%,/,-7%,7.1µM*,-3%[57.1 µM]
Cc1ccc(NC(=O)CN2C(=O)CN=C(c3ccccc3)c3cc(Cl)ccc32)cc1,-15%,3%,-1%,-9%,21%,-6%
Ic1c(C2=CCCCC2)[se]c2ccccc12,/,/,-13%,-13%,/,/
COc1ccc(OC(=O)N(C)C[C@H]2OCc3cnnn3CCCC(=O)N([C@@H](C)CO)C[C@H]2C)cc1,-7%,-17%,/,/,/,/
COc1cc(CNC(=O)CCCC/C=C/C(C)C)ccc1O,-5%,8%,-4%,-20%,17%,9%
COC(=O)C12C/C=C\Cc3ccccc3[C@@H]1CNC2=O (stereo not given in full),/,/,-22%,9%,/,/
CCCN1CCc2cc(O)cc3c2C1Cc1ccc(O)c(O)c1-3 (stereo not given),/,/,35µM*,25µM*,?,/
SMILES,PLK1 PBD block,mIDH1 inhibitor,Sfp inh,VDR inhibitor,TrxR1 inh,TrxR1 substrate
Cc1ccccc1C1=NCC(=O)N(CC(=O)NCc2ccco2)c2sc3c(c21)CCCC3,-14%,1%,50µM*,2%,?,4%
c1ccc2c(c1)-c1cccc3cccc-2c13,0%,11%,/,-9%,37%,40%[57.1 µM]
CC(C)c1ccc(N2C(=O)NC(=O)/C(=C\C=C\c3ccco3)C2=O)cc1,?,0%,-18%,37%,-22%,-5%
C=CCN1CCc2cccc3c2[C@H]1Cc1ccc(O)c(O)c1-3,38µM*,-7%,45µM*,10µM*!,20µM*,18%[57.1 µM]
CN1CC[C@@]2(CCCN(C(=O)Oc3ccccc3)C2)C1,/,/,11%,-13%,/,/
CCn1nc(/C=C/c2ccccc2)nc2c(=O)n(C)c(=O)nc1-2,24µM*,22%,?,?,?,16µM*
COc1ccc(OC(=O)N(C)C[C@@H]2OCc3cnnn3CCCC(=O)N([C@H](C)CO)C[C@H]2C)cc1,-24%,6%,/,/,/,/
CCCCCCC(=O)O[C@H]1CC[C@H]2[C@@H]3CCC4CC(=O)C=C(C)[C@]4(C)[C@H]3CC[C@]12C (stereo not given in full),/,/,-27%,-18%,/,/
Cc1ccc2ccccc2c1NC(=O)CNC1CCCCC1,2%,5%,-3%,-2%,18%,8%
CCCCC/C=C\C/C=C\C/C=C\C/C=C\CCCC(=O)O,/,/,63µM*!,7.9µM*!,/,/
Cc1ccc(N2C(=O)/C(=C/c3ccc(CN(CCC#N)S(C)(=O)=O)o3)C(=O)NC2=S)cc1,6µM*,-2%,20µM*,?,10µM*,2%
O=C(Cc1ccc(Br)cc1)N1CCN(Cc2ccccc2)CC1,-10%,6%,-11%,?,1%,-1%
CCOC(=O)[C@@]1(C#N)[C@@H]2C=CC(C(N)=O)=CN2[C@@H](C(N)=O)[C@@H]1c1cccc(Cl)c1,27µM*,6%,-8%,-2%,?,1%
O=C1NC(=O)N(c2ccccc2)C(=O)/C1=C/c1ccc(Sc2ccccc2)o1,?,-8%,22µM*,?,14µM*,-4%
COc1ccccc1N1C(=O)NC(=O)C(CCc2ccncc2)(CCc2ccncc2)C1=O,1%,-5%,-8%,4%,8%,4%

# Compound activity: PubChem BioAssay, National Center for Advancing Translational Sciences (NCATS)
